Measured values taken from PubChem BioAssay (Tox21).
Records with an inconclusive call do not appear. Where a call stands in place of a potency, no number is given. The source made the active and inactive calls. Calls follow the shape of the full dose curve.

Target: Beta-2 adrenergic receptor (Homo sapiens) (UniProt P07550)
Assay: Adrenergic beta2 receptor (ADRB2) small molecule agonists, cell-based qHTS assay (AID 1963593)
Conditions: CHO-ADRB2 cells, cAMP HTRF, 30 min; series mostly up to 42.5 µM
Method in brief: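 CHO cells stably over-expressing ADRB2 were plated overnight at 37C, then dosed with compounds plus a stimulation mix containing 100uM IBMX and 25uM Ro-20-1724 for 0.5hr at room temperature. cAMP was measured by HTRF competition, 1hr.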
Potency is read from the fitted curve at half-maximal effect.

Chain of Beta-2 adrenergic receptor (Homo sapiens) (P07550 whole entry, looked up): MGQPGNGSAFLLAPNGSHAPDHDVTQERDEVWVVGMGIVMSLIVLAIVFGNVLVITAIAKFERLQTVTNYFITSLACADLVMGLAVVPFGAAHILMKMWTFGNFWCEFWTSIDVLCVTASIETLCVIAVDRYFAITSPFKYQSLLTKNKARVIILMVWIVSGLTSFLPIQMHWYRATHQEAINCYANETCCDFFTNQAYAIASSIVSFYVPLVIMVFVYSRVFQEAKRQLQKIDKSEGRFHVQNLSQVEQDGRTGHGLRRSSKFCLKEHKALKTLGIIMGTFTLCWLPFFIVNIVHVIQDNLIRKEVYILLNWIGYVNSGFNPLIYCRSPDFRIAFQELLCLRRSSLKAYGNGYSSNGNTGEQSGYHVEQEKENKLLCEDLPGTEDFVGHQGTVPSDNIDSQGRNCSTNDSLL

| SMILES | Potency |
| --- | --- |
| CC[C@H]1OC(=O)[C@H](C)[C@@H](O[C@H]2C[C@@](C)(OC)[C@@H](O)[C@H](C)O2)[C@H](C)[C@@H](O[C@@H]2O[C@H](C)C[C@H](N(C)C)[C@H]2O)[C@](C)(OC)C[C@@H](C)C(=O)[C@H](C)[C@@H](O)[C@]1(C)O | inactive |
| Nc1nc2c(ncn2COC(CO)CO)c(=O)[nH]1 | inactive |
| O=C(Oc1ccccc1C(=O)O)c1ccccc1O | inactive |
| NCC(=O)O | inactive |
| CC(N)C12CC3CC(CC(C3)C1)C2 (stereo not drawn) | inactive |
| Cc1cc(C)c(O)c(C(C)(C)C)c1 | inactive |
| Cc1cccc(Nc2ccncc2S(=O)(=O)NC(=O)NC(C)C)c1 | inactive |
| COc1ccccc1OCC(O)COC(N)=O (stereo not drawn) | inactive |
| C[C@H]1O[C@H](O[C@H]2[C@H](O)[C@@H](O)[C@@H](O[C@H]3[C@H](O)[C@@H](O)[C@H](O)O[C@@H]3CO)O[C@@H]2CO)[C@H](O)[C@@H](O)[C@@H]1N[C@H]1C=C(CO)[C@@H](O)[C@H](O)[C@H]1O | inactive |
| CCN1CC(CCN2CCOCC2)C(c2ccccc2)(c2ccccc2)C1=O (stereo not drawn) | inactive |
| Cc1nccn1CC1CCc2c(c3ccccc3n2C)C1=O (stereo not drawn) | inactive |
| NC(=O)NC(=O)Cc1ccccc1 | inactive |
| Nc1nc2c(ncn2COCCO)c(=O)[nH]1 | inactive |
| Cc1[nH]cnc1CN1CCc2c(c3ccccc3n2C)C1=O | inactive |
| CC(C)[C@H](N)C(=O)OCCOCn1cnc2c(=O)[nH]c(N)nc21 | inactive |
| OC(CCCN1CCCCC1)(c1ccccc1)c1ccccc1 | inactive |
| C[C@@H]1C[C@H]2[C@@H]3CCC4=CC(=O)C=C[C@]4(C)[C@@]3(F)[C@@H](O)C[C@]2(C)[C@H]1C(=O)CO | inactive |
| Nc1ccc(S(=O)(=O)O)c(N)c1 | inactive |
| CC[C@H]1OC(=O)[C@H](C)[C@@H](O[C@H]2C[C@@](C)(OC)[C@@H](O)[C@H](C)O2)[C@H](C)[C@@H](O[C@@H]2O[C@H](C)C[C@H](N(C)C)[C@H]2O)[C@](C)(O)C[C@@H](C)C(=O)[C@H](C)[C@@H](O)[C@]1(C)O | inactive |
| COCCCN1CCC(NC(=O)c2cc(Cl)c(N)c3c2OCC3)CC1 | inactive |
| Cc1ccc(C(=O)c2ccc(CC(=O)O)n2C)cc1 | inactive |
| CCCCOc1ccc(OCCCN2CCOCC2)cc1 | inactive |

| SMILES | Potency |
| --- | --- |
| Oc1ccc(Oc2ccccc2)cc1 | inactive |
| O=C(O)CCNC(=O)c1ccccc1 | inactive |
| CO[C@@H]1[C@H](OC(=O)/C=C/C=C/C=C/C=C/C(=O)O)CC[C@]2(CO2)[C@H]1[C@@]1(C)O[C@@H]1CC=C(C)C | inactive |
| CC(=O)O[C@@H]1C(=O)O[C@@H]2[C@H]1OC(=O)[C@@H]2OC(C)=O | inactive |
| O=C(O)CCCCCCC(=O)O | inactive |
| Cc1ccc2ccccc2n1 | inactive |
| COc1ccc([C@@H]2Sc3ccccc3N(CCN(C)C)C(=O)[C@@H]2OC(C)=O)cc1 | inactive |
| Clc1ccc2n[nH]nc2c1 | inactive |
| Cc1cc(C(C)(C)C)c(O)c(C)c1CC1=NCCN1 | inactive |
| N#C[C@@H]1CC(F)(F)CN1C(=O)CNC1CC2CCC(C1)N2c1ncccn1 (stereo partly drawn) | inactive |
| Cc1oc(-c2ccccc2)nc1CCOc1ccc(C[C@H](Nc2ccccc2C(=O)c2ccccc2)C(=O)O)cc1 | inactive |
| Cc1cc(O)c2c(c1)C(=O)c1cccc(O)c1C2=O | inactive |
| CCCCCCCCSCc1cc(C)c(O)c(CSCCCCCCCC)c1 | inactive |
| O=C(O)c1cccc(N(Cc2cccnc2)c2ccc(OC(F)F)c(OC(F)F)c2)c1 | inactive |
| C/C(=N\O)c1ccc(OCC(=O)N2CCCCC2)cc1 | inactive |
| C=CC(=O)OCC(CO)(COCC(COC(=O)C=C)(COC(=O)C=C)COC(=O)C=C)COC(=O)C=C | 30.3 µM (active) |
| CCOC(=O)c1c(N)sc2c1CCN(Cc1ccccc1)C2 | inactive |
| CC1=C(C(=O)OC(C)C)C(c2cccc([N+](=O)[O-])c2)C(C(=O)OC2CN(C(c3ccccc3)c3ccccc3)C2)=C(N)N1 (stereo not drawn) | inactive |
| CCN(O)CC | inactive |
| OCC(O)[C@@H](O)[C@H](O)[C@H](O)CO[C@H]1O[C@H](CO)[C@@H](O)[C@H](O)[C@H]1O (stereo partly drawn) | inactive |
| OCCSc1ccccc1 | inactive |
